# Where two headings read alike, the source gives them in different places.
# What was measured:
# Design in all cases: species or system human, MV4-11 + K-562 + COLO205 + SK-N-BE2 + OVCAR-8
# AURKB = details: read-out: apparent Kd, n = 1
# EPHB6 = details: read-out: apparent Kd, n = 1
# EPHB1 = details: read-out: apparent Kd, n = 1
# PLK4 = details: read-out: apparent Kd, n = 1
# PRKD2 = details: read-out: apparent Kd, n = 1
# PRKD3 = details: read-out: apparent Kd, n = 1
# CDK17 = details: read-out: apparent Kd, n = 1
# RIOK2 = details: read-out: apparent Kd; compound concentrations:100 nM and 1000 nM (sheet 'Samples'); n = 1
# JAK2 = details: read-out: apparent Kd, n = 1
# BTK = details: read-out: apparent Kd, n = 1
# MAPK14 = details: read-out: apparent Kd, n = 1
# MAPK9 = details: read-out: apparent Kd; compound concentrations:100 nM and 1000 nM (sheet 'Samples'); n = 1
# BMPR1B = details: read-out: apparent Kd; compound concentrations:100 nM and 1000 nM (sheet 'Samples'); n = 1
# FLT4 = details: read-out: apparent Kd, n = 1
# DDR2 = details: read-out: apparent Kd; compound concentrations:100 nM and 1000 nM (sheet 'Samples'); n = 1
# AKT1 = details: read-out: apparent Kd; compound concentrations:100 nM and 1000 nM (sheet 'Samples'); n = 1
# AKT2 = details: read-out: apparent Kd, n = 1
# FN3KRP = details: read-out: apparent Kd, n = 1
# ACAD8 = details: read-out: apparent Kd; compound concentrations:100 nM and 1000 nM (sheet 'Samples'); n = 1
# [1] = compound concentrations:100 nM and 1000 nM (sheet 'Samples')
compound,measurement,setting,value
c1ccc(Oc2ccc(Nc3ccnc4cc(-c5ccc(CN6CCCCC6)o5)ccc34)cc2)nc1 [GW567143X],potency estimated from few doses,"AURKB; compound concentrations: 100 nM and 1000 nM (sheet 'Samples'), CATDS: 3.8957530355760599E-2",1180 nM
same,potency estimated from few doses,"EPHB6; compound concentrations: 100 nM and 1000 nM (sheet 'Samples'), CATDS: 3.4972740863409998E-2",1830 nM
Cc1ccc(O)cc1Nc1ccnc2ccc(C(C)(C)C)cc12 [GW856805X],potency estimated from few doses,"EPHB1; compound concentrations: 100 nM and 1000 nM (sheet 'Samples'), CATDS: 6.9197667639957702E-2",25.7 nM
CC(C)c1nc(-c2ccc(F)c(NS(=O)(=O)c3c(F)cccc3F)c2)c(-c2ccnc(Nc3ccc(N4CCOCC4)nc3)n2)s1 [GSK1804250A],potency estimated from few doses,EPHB6; [1],738 nM
same,potency estimated from few doses,PLK4; [1],403 nM
same,potency estimated from few doses,PRKD2; [1],232 nM
same,potency estimated from few doses,PRKD3; [1],510 nM
N#Cc1cccc(Nc2nccc(-c3cnn4ncccc34)n2)c1 [GW778894X],potency estimated from few doses,CDK17; [1],44.8 nM
same,potency estimated from few doses,RIOK2,75.3 nM
CN(C)Cc1ccc(-c2ccc3c(Nc4ccc(Oc5ccccn5)cc4)ccnc3c2)o1 [GW567148X],potency estimated from few doses,"AURKB; compound concentrations: 100 nM and 1000 nM (sheet 'Samples'), CATDS: 1.8860841823088701E-2",1200 nM
same,potency estimated from few doses,"EPHB1; compound concentrations: 100 nM and 1000 nM (sheet 'Samples'), CATDS: 2.01059548951249E-2",977 nM
same,potency estimated from few doses,"EPHB6; compound concentrations: 100 nM and 1000 nM (sheet 'Samples'), CATDS: 1.6574994682998501E-2",1960 nM
same,potency estimated from few doses,"JAK2; compound concentrations: 100 nM and 1000 nM (sheet 'Samples'), CATDS: 5.6320908598955097E-2",121 nM
same,potency estimated from few doses,"PLK4; compound concentrations: 100 nM and 1000 nM (sheet 'Samples'), CATDS: 1.8058867791982399E-2",1390 nM
Cn1cc(-c2cnc(N)c3c(-c4ccc5c(c4)CCN5C(=O)Cc4ccccc4)csc23)cn1 [GSK2593074A],potency estimated from few doses,AURKB; [1],692 nM
same,potency estimated from few doses,EPHB6; [1],151 nM
COc1cc2nccc(Nc3ccc(Oc4ccccc4)cc3)c2cc1OC.Cl [GI261656A],potency estimated from few doses,"BTK; compound concentrations: 100 nM and 1000 nM (sheet 'Samples'), CATDS: 4.2074902264998597E-2",1400 nM
COc1cc2ncn(-c3cc(OCCCc4ccccc4)c(C(N)=O)s3)c2cc1OC [GSK205189A],potency estimated from few doses,EPHB1; [1],958 nM
same,potency estimated from few doses,PLK4; [1],1240 nM
Cl.Cn1c(=O)c(Cc2ccc(F)cc2F)cc2cnc(NC3CCOCC3)nc21 [RO3308757-001],potency estimated from few doses,EPHB1; [1],541 nM
same,potency estimated from few doses,MAPK14; [1],442 nM
same,potency estimated from few doses,MAPK9,1030 nM
same,potency estimated from few doses,PLK4; [1],963 nM
Cn1cc(-c2ccc3c(c2)CCN3C(=O)Cc2cccc(Cl)c2)c2c(N)ncnc21 [GSK2606590A],potency estimated from few doses,"AURKB; compound concentrations: 100 nM and 1000 nM (sheet 'Samples'), CATDS: 0.34532909823612901",968 nM
COc1cccc(-c2c[nH]c3c(N/N=C/c4ccncc4)ncnc23)c1 [GW814408X],potency estimated from few doses,BMPR1B,612 nM
CC(C)c1nc(-c2cccc(NS(=O)(=O)c3c(F)cccc3F)c2F)c(-c2ccnc(Nc3ccc(N4CCOCC4)nc3)n2)s1 [GSK2008607A],potency estimated from few doses,"BTK; compound concentrations: 100 nM and 1000 nM (sheet 'Samples'), CATDS: 2.19270493489029E-2",1030 nM
same,potency estimated from few doses,"CDK17; compound concentrations: 100 nM and 1000 nM (sheet 'Samples'), CATDS: 2.730533885315E-2",587 nM
same,potency estimated from few doses,"EPHB6; compound concentrations: 100 nM and 1000 nM (sheet 'Samples'), CATDS: 2.9714339770291101E-2",487 nM
same,potency estimated from few doses,"FLT4; compound concentrations: 100 nM and 1000 nM (sheet 'Samples'), CATDS: 2.2429602546286599E-2",967 nM
same,potency estimated from few doses,"PLK4; compound concentrations: 100 nM and 1000 nM (sheet 'Samples'), CATDS: 0.15679756420664201",38.7 nM
same,potency estimated from few doses,"PRKD2; compound concentrations: 100 nM and 1000 nM (sheet 'Samples'), CATDS: 3.65380455917537E-2",323 nM
same,potency estimated from few doses,"PRKD3; compound concentrations: 100 nM and 1000 nM (sheet 'Samples'), CATDS: 2.5792208741447099E-2",671 nM
O=S(=O)(c1ccc(-c2ccnc3[nH]ccc23)cc1)N1CCCC1 [GSK846226A],potency estimated from few doses,RIOK2,2220 nM
CNc1nccc(-c2c(-c3ccc(F)cc3)ncn2C2CCN(C)CC2)n1 [SB-222903],potency estimated from few doses,DDR2,625 nM
same,potency estimated from few doses,"MAPK14; compound concentrations: 100 nM and 1000 nM (sheet 'Samples'), CATDS: 0.13479921836841699",29.9 nM
same,potency estimated from few doses,MAPK9,462 nM
Nc1nc(N)c2nc(-c3ccccc3)[nH]c2n1 [SKF-12778],potency estimated from few doses,AKT1,1480 nM
same,potency estimated from few doses,AKT2; [1],1570 nM
same,potency estimated from few doses,BTK; [1],1330 nM
same,potency estimated from few doses,JAK2; [1],66.2 nM
same,potency estimated from few doses,MAPK14; [1],973 nM
same,potency estimated from few doses,MAPK9,2000 nM
same,potency estimated from few doses,RIOK2,1620 nM
CS(=O)(=O)Cc1ccc(Nc2nccc(-c3c(-c4cccc(NC(=O)c5c(F)cccc5F)c4)nn4ccccc34)n2)cc1 [GSK323543A],potency estimated from few doses,"BTK; compound concentrations: 100 nM and 1000 nM (sheet 'Samples'), CATDS: 6.87410205009992E-2",1140 nM
Cn1cc(-c2ccc3c(c2)CCN3C(=O)Cc2cc(F)cc(C(F)(F)F)c2)c2c(N)ncnc21 [GSK2635225A],potency estimated from few doses,"AKT2; compound concentrations: 100 nM and 1000 nM (sheet 'Samples'), CATDS: 0.123001791308401",1850 nM
Cc1cc(O)cc(C)c1/C=C/c1cncc(-c2nn[nH]n2)c1.Cl [GW441806A],potency estimated from few doses,"EPHB6; compound concentrations: 100 nM and 1000 nM (sheet 'Samples'), CATDS: 4.3077369875392603E-2",1670 nM
same,potency estimated from few doses,"JAK2; compound concentrations: 100 nM and 1000 nM (sheet 'Samples'), CATDS: 7.0798034106367105E-2",387 nM
CC(=O)N1CCN(c2ccc(Nc3nccc(-c4sc(C(C)C)nc4-c4cccc(NS(=O)(=O)c5cccc(Cl)c5)c4)n3)cn2)CC1 [GSK1660437A],potency estimated from few doses,"CDK17; compound concentrations: 100 nM and 1000 nM (sheet 'Samples'), CATDS: 5.6429200744427303E-2",643 nM
same,potency estimated from few doses,"PLK4; compound concentrations: 100 nM and 1000 nM (sheet 'Samples'), CATDS: 0.17154832295699199",114 nM
same,potency estimated from few doses,"PRKD2; compound concentrations: 100 nM and 1000 nM (sheet 'Samples'), CATDS: 5.4931765235902902E-2",680 nM
same,potency estimated from few doses,"PRKD3; compound concentrations: 100 nM and 1000 nM (sheet 'Samples'), CATDS: 4.4377312299456101E-2",1110 nM
Nc1ncc(-c2cn[nH]c2)c2scc(-c3ccc4c(c3)CCN4C(=O)Cc3ccccc3)c12 [GSK2593067A],potency estimated from few doses,"AURKB; compound concentrations: 100 nM and 1000 nM (sheet 'Samples'), CATDS: 6.5904790346866707E-2",1230 nM
same,potency estimated from few doses,"EPHB6; compound concentrations: 100 nM and 1000 nM (sheet 'Samples'), CATDS: 9.2316879629761303E-2",522 nM
Cn1cc(C2=C(c3cccc([N+](=O)[O-])c3)C(=O)NC2=O)c2ccccc21 [RO0317474-000],potency estimated from few doses,"FN3KRP; compound concentrations: 100 nM and 1000 nM (sheet 'Samples'), CATDS: 0.16649901321048899",1070 nM
CC(=O)Nc1ccc2c(C3=C(c4cn(C)c5ccccc45)C(=O)NC3=O)cn(C)c2c1 [RO0317596-000],potency estimated from few doses,"FN3KRP; compound concentrations: 100 nM and 1000 nM (sheet 'Samples'), CATDS: 0.121909442798699",1250 nM
CCS(=O)(=O)c1ccc(OC)c(Nc2ncc(-c3cccc(F)c3)o2)c1 [GW621970X_KCGS],potency estimated from few doses,ACAD8,2330 nM
same,potency estimated from few doses,FLT4; [1],574 nM
COc1cc(F)c(F)c(F)c1C(=O)c1cnc(NC2CCN(S(C)(=O)=O)CC2)nc1N [RO4600703-000],potency estimated from few doses,CDK17; [1],77.3 nM
same,potency estimated from few doses,FN3KRP; [1],549 nM

# From article PMC11062922 (Nature Chemical Biology, 2023)
